According to the OligoGym collection:

molecular target: GIPC2; experiment: pooled miR-30 sensor sort-seq; sequence = guide strand; conditions: shRNA
Further: reference of the scale not given here.

Row | Sequence | sensor-assay potency score (higher = more potent)
1 | TATGAAATCTTCTAGTCCTAGT | -0.186
2 | TTAGGTTCTATTAACTTCATAG | -0.883
3 | ATACACATGAAATTAAACCAGA | -0.735
4 | TTAACTGAGTCAATAACACCAC | 0.431
5 | TAACTTCTTAGCAACATCATAG | -1.26
6 | TAACTGAGTCAATAACACCACC | -0.972
7 | TTTATACACATTCACTTCTTTT | -1.24
8 | ATATGAAATCTTCTAGTCCTAG | -0.694
9 | TTTCTCCTGATGACTTTCCAGC | -1.05
10 | TTAACTTCTTAGCAACATCATA | -1.57
11 | TTACTTTGTCCTTTCCAGCTTC | -0.236
12 | TAAAAGCATAGCCAACACCATT | -1.62

molecular target: GIP; experiment: as above; conditions: shRNA

Row | Sequence | sensor-assay potency score (higher = more potent)
13 | AAAGTCTTGTTGGTGAATCTTG | -0.684
14 | TTGGTGAATCTTGTCCATGGCA | -0.501
15 | TTGAATCAGCAAGTCCCGCAGC | -0.492
16 | TAGCATGAGATCCAACAGGCAG | -0.668
17 | TAGTCACTGATGAAAGTCCCTT | -0.346
18 | TTGTCCATGGCAATACTGTAGT | -0.964
19 | AATACTGTAGTCACTGATGAAA | -1.63
